Experimental data reported in PubChem BioAssay (NCATS).
Records with an inconclusive call do not appear. A call without a number means that no potency is given here. Calls of active or inactive are those of the source. Calls follow the shape of the dose curve; as a rule, active = well fitted curve in the direction sought with a large enough effect; inconclusive = small, poorly fitted or top-dose-only effect, or another doubt; inactive = no such curve, though single readings can be large; an effect the other way counts as inactive or inconclusive.

Assays:
[1] = qHTS of pediatric cancer cell lines to identify multiple opportunities for drug repurposing: Primary screen for control Hh wild type fibroblast cells (AID 1347106);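 also: series mostly up to about 46 µM; a drop in luminescence marks cytotoxicity and a rise apparent proliferation; nearly all actives have a fitted effect of over 55% in size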
Outline: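 Viability after 48 h compound treatment at 37C, 500-1,000 cells/well, read as ATP luminescence with CellTiter-Glo. Primary screens used 11-point (MIPE, 0.78 nM-46 µM) or 8-point (NPC, 0.59 nM-46 µM) final concentrations; follow-up screens used 11-point dilutions.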

[2] = qHTS of pediatric cancer cell lines to identify multiple opportunities for drug repurposing: Primary screen for Rh30 cells (AID 1347107); also: series mostly up to about 46 µM; nearly all actives have a fitted effect of over 75% in size
Outline: (§1)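 Cells (500-1,000/well) rested 5 h, then received compounds for 48 h; metabolically active cells were measured by CellTiter-Glo luminescence. Final concentrations spanned up to 46 µM (MIPE, 11-point) or 0.59 nM-46 µM (NPC, 8-point) in primary screens, 11-point in follow-ups.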

[3] = qHTS of pediatric cancer cell lines to identify multiple opportunities for drug repurposing: Primary screen for Rh41 cells (AID 1347108); also: nearly all actives have a fitted effect of over 70% in size; also: potency is read from the fitted curve at half-maximal effect
Outline: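 Following a 5-hour attachment period, cells at 500-1,000/well received compounds and were cultured for 48 hours. CellTiter-Glo was added and luminescence read to estimate viable, metabolically active cells.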

[4] = qHTS of pediatric cancer cell lines to identify multiple opportunities for drug repurposing: Confirmatory screen for A673 cells (AID 1347110);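 also: potency is read from the fitted curve at half-maximal effect; cells exposed to compound for 48 h before the viability read; nearly all actives have a fitted effect of over 65% in size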
Outline: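 Forty-eight-hour viability assay. Follow-up compounds ran at 11-point dilutions; positive control bortezomib at 2.3 uM final, neutral control DMSO.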

[5] = qHTS of pediatric cancer cell lines to identify multiple opportunities for drug repurposing: Confirmatory screen for BT-12 cells (AID 1347112); also: nearly all actives have a fitted effect of over 55% in size
Outline: as §1

[6] = qHTS of pediatric cancer cell lines to identify multiple opportunities for drug repurposing: Confirmatory screen for LAN-5 cells (AID 1347113); also: nearly all actives have a fitted effect of over 65% in size
Outline: as §1

[7] = qHTS of pediatric cancer cell lines to identify multiple opportunities for drug repurposing: Confirmatory screen for DAOY cells (AID 1347114); also: nearly all actives have a fitted effect of over 65% in size
Outline: (§2)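 Viability measured as metabolically active cells via CellTiter-Glo luminescence following 48 hours of compound exposure, 11-point dilutions in confirmatory testing. 500-1,000 cells/well plated 5 hours before dosing; controls were DMSO and 2.3 µM bortezomib.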

[8] = qHTS of pediatric cancer cell lines to identify multiple opportunities for drug repurposing: Confirmatory screen for SJ-GBM2 cells (AID 1347116); also: nearly all actives have a fitted effect of over 60% in size
Outline: as §2

[9] = qHTS of pediatric cancer cell lines to identify multiple opportunities for drug repurposing: Confirmatory screen for NB1643 cells (AID 1347109); also: nearly all actives have a fitted effect of over 45% in size; also: potency is read from the fitted curve at half-maximal effect
Outline: as §1

[10] = qHTS of pediatric cancer cell lines to identify multiple opportunities for drug repurposing: Confirmatory screen for NB-EBc1 cells (AID 1347115);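 also: cells exposed to compound for 48 h before the viability read; nearly all actives have a fitted effect of over 45% in size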
Outline: as §1

In the case of `Cc1ccc(-n2nc(C(C)(C)C)cc2NC(=O)Nc2ccc(OCCN3CCOCC3)c3ccccc23)cc1`, the Potency [1] is reported as “inactive”, the Potency [2] is reported as “inactive” and the Potency [3] is reported as “inactive”.

In the case of `CNCc1ccc(-c2[nH]c3cc(F)cc4c3c2CCNC4=O)cc1`, the Potency [1] is reported as “inactive”, the Potency [2] is reported as “inactive” and the Potency [3] is reported as “inactive”. The Potency [4] was 147 nM (active), the Potency [5] was “inactive” and the Potency [6] was “inactive”. The Potency [7] was “inactive” and the Potency [8] was “inactive”.

For `CCn1cc(C(=O)O)c(=O)c2cc(F)c(N3CCNC(C)C3)c(F)c21` (configuration not stated), the Potency [1] was “inactive”, the Potency [2] was “inactive” and the Potency [3] was “inactive”.

For `COc1nc(-c2ccc3c(c2)OCO3)n(-c2ccc(NC(=O)CSc3ccccc3)cc2)n1`, the Potency [1] was “inactive”, the Potency [2] was “inactive” and the Potency [3] was “inactive”.

In the case of `Nc1nc2c(ncn2COCCO)c(=O)[nH]1`, the Potency [1] is reported as “inactive”, the Potency [2] is reported as “inactive” and the Potency [3] is reported as “inactive”. The Potency [9] was “inactive”, the Potency [5] was “inactive” and the Potency [6] was “inactive”. The Potency [7] was “inactive”, the Potency [10] was “inactive” and the Potency [8] was “inactive”.

For `C[C@]12CC[C@H](O)CC1=CC[C@@H]1[C@H]2CC[C@]2(C)C(c3cccnc3)=CC[C@H]12`, the Potency [2] was “inactive” and the Potency [3] was “inactive”.

In the case of `CCOc1cc(N2CCC(O)CC2)ccc1Nc1ncc2c(n1)N(C)c1ccccc1C(=O)N2C`, the Potency [1] is reported as “inactive”, the Potency [3] is reported as 2960 nM (active) and the Potency [9] is reported as 16500 nM (active). The Potency [4] was 46.5 nM (active).

For `CCC(=O)N[C@H]1CC[C@H](C(=O)N(C)c2ccc(-c3nc4ccccc4o3)cc2)C1`, the Potency [2] was “inactive”.

With `CCOc1cc(C=C2C(=O)N(c3ccccc3)N=C2C)cc(Cl)c1OCC(=O)OC` the Potency [2] was “inactive”.

For `Cc1cnc(Nc2ccc(OCCN3CCCC3)cc2)nc1Nc1cccc(S(=O)(=O)NC(C)(C)C)c1`, the Potency [2] was “inactive” and the Potency [3] was “inactive”.

With `Cn1c(=O)c(F)c(Nc2ccc(I)cc2F)c2c(=O)n(C[C@@H](O)CO)cnc21` the Potency [2] was “inactive”.
